Results from the supplement of paper PMC6897291.
Where a name gives a salt, the structure may show the parent alone.

Assays:
U-2932 [1] = test: growth inhibition by drug alone (1 - RLU/untreated control) (fraction); higher = stronger inhibition; conditions: 177Lu-lilotomab satetraxetan 0 ug/ml
Summary of the method: (§1)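 Plates pre-printed with the Selleck Cambridge Cancer Compound library at 10/100 nM (RIVA) or 10/1,000 nM (U-2932) received 3,000 cells/well. These cells had been washed after 18 h untreated or with a radiolabelled anti-CD37 antibody conjugate (~600 MBq/mg; 0.5 µg/ml RIVA, 1 µg/ml U-2932). Growth inhibition was obtained from RealTime-Glo luminescence in relation to untreated no-drug wells. Each daily read from day 3, taken after 1 h at 37°C, was converted as 1 − RLU/mean of 48 such wells per plate.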

RIVA [2] = test: as above; conditions: 177Lu-lilotomab satetraxetan 0 ug/ml
Summary of the method: as §1

U-2932 [3] = test: growth inhibition by drug plus 177Lu-lilotomab satetraxetan (1 - RLU/untreated control) (fraction); higher = stronger inhibition; conditions: 177Lu-lilotomab satetraxetan 1 ug/ml
Summary of the method: as §1

RIVA [4] = test: as above; conditions: 177Lu-lilotomab satetraxetan 0.5 ug/ml
Summary of the method: as §1

Structure (SMILES) | growth inhibition by drug alone (U-2932 [1]; 10 nM, time (day): 3) | growth inhibition by drug alone (U-2932 [1]; 10 nM, time (day): 4) | growth inhibition by drug alone (U-2932 [1]; 10 nM, time (day): 5) | growth inhibition by drug alone (U-2932 [1]; 10 nM, time (day): 6) | growth inhibition by drug alone (U-2932 [1]; 1000 nM, time (day): 3) | growth inhibition by drug alone (U-2932 [1]; 1000 nM, time (day): 4) | growth inhibition by drug alone (U-2932 [1]; 1000 nM, time (day): 5) | growth inhibition by drug alone (U-2932 [1]; 1000 nM, time (day): 6) | growth inhibition by drug alone (RIVA [2]; 10 nM, time (day): 3) | growth inhibition by drug alone (RIVA [2]; 10 nM, time (day): 4) | growth inhibition by drug alone (RIVA [2]; 10 nM, time (day): 5) | growth inhibition by drug alone (RIVA [2]; 10 nM, time (day): 6) | growth inhibition by drug alone (RIVA [2]; 100 nM, time (day): 3) | growth inhibition by drug alone (RIVA [2]; 100 nM, time (day): 4) | growth inhibition by drug alone (RIVA [2]; 100 nM, time (day): 5) | growth inhibition by drug alone (RIVA [2]; 100 nM, time (day): 6) | growth inhibition by drug plus 177Lu-lilotomab satetraxetan (U-2932 [3]; 10 nM, time (day): 3) | growth inhibition by drug plus 177Lu-lilotomab satetraxetan (U-2932 [3]; 10 nM, time (day): 4) | growth inhibition by drug plus 177Lu-lilotomab satetraxetan (U-2932 [3]; 10 nM, time (day): 5) | growth inhibition by drug plus 177Lu-lilotomab satetraxetan (U-2932 [3]; 10 nM, time (day): 6) | growth inhibition by drug plus 177Lu-lilotomab satetraxetan (U-2932 [3]; 1000 nM, time (day): 3) | growth inhibition by drug plus 177Lu-lilotomab satetraxetan (U-2932 [3]; 1000 nM, time (day): 4) | growth inhibition by drug plus 177Lu-lilotomab satetraxetan (U-2932 [3]; 1000 nM, time (day): 5) | growth inhibition by drug plus 177Lu-lilotomab satetraxetan (U-2932 [3]; 1000 nM, time (day): 6) | growth inhibition by drug plus 177Lu-lilotomab satetraxetan (RIVA [4]; 10 nM, time (day): 3) | growth inhibition by drug plus 177Lu-lilotomab satetraxetan (RIVA [4]; 10 nM, time (day): 4) | growth inhibition by drug plus 177Lu-lilotomab satetraxetan (RIVA [4]; 10 nM, time (day): 5) | growth inhibition by drug plus 177Lu-lilotomab satetraxetan (RIVA [4]; 10 nM, time (day): 6) | growth inhibition by drug plus 177Lu-lilotomab satetraxetan (RIVA [4]; 100 nM, time (day): 3) | growth inhibition by drug plus 177Lu-lilotomab satetraxetan (RIVA [4]; 100 nM, time (day): 4) | growth inhibition by drug plus 177Lu-lilotomab satetraxetan (RIVA [4]; 100 nM, time (day): 5) | growth inhibition by drug plus 177Lu-lilotomab satetraxetan (RIVA [4]; 100 nM, time (day): 6)
CC(C)C[C@H](NC(=O)[C@@H](O)[C@H](N)Cc1ccccc1)C(=O)O [Ubenimex (Bestatin)] | 0.0863 | 0.0556 | -0.0551 | -0.108 | -0.043 | -0.0237 | -0.0577 | -0.0906 | 0.135 | 0.0658 | -0.0244 | -0.181 | 0.0407 | 0.0221 | 0.00426 | -0.114 | 0.0135 | 0.0451 | 0.0835 | 0.192 | -0.112 | -0.0121 | -0.00508 | 0.0506 | 0.428 | 0.535 | 0.552 | 0.573 | 0.504 | 0.54 | 0.554 | 0.541
C[C@H](NC(=O)Cc1cc(F)cc(F)c1)C(=O)N[C@H](C(=O)OC(C)(C)C)c1ccccc1 | -0.0234 | -0.0325 | -0.047 | -0.000319 | -0.0711 | -0.073 | -0.0673 | -0.0373 | -0.112 | -0.175 | -0.192 | -0.264 | -0.299 | -0.293 | -0.297 | -0.351 | -0.0297 | 0.0223 | 0.0667 | 0.147 | -0.025 | 0.0181 | 0.0285 | 0.158 | 0.498 | 0.535 | 0.549 | 0.545 | 0.341 | 0.426 | 0.437 | 0.445
CC1(C)CNc2cc(NC(=O)c3cccnc3NCc3ccncc3)ccc21 [Motesanib Diphosphate] | 0.0212 | -0.0392 | -0.0873 | -0.298 | -0.0958 | -0.0733 | -0.118 | -0.248 | -0.0638 | -0.211 | -0.283 | -0.584 | -0.22 | -0.341 | -0.349 | -0.452 | -0.0309 | -0.0326 | -0.0402 | 0.00139 | -0.132 | -0.033 | -0.00123 | 0.0914 | 0.361 | 0.516 | 0.536 | 0.546 | 0.45 | 0.537 | 0.536 | 0.512
CC(=O)[C@]1(O)Cc2c(O)c3c(c(O)c2[C@@H](O[C@H]2C[C@H](N)[C@H](O)[C@H](C)O2)C1)C(=O)c1ccccc1C3=O [Idarubicin HCl] | 0.517 | 0.599 | 0.684 | 0.751 | 0.962 | 0.973 | 0.977 | 0.98 | 0.685 | 0.744 | 0.786 | 0.827 | 0.781 | 0.825 | 0.851 | 0.883 | 0.584 | 0.712 | 0.817 | 0.881 | 0.972 | 0.979 | 0.981 | 0.985 | 0.924 | 0.947 | 0.964 | 0.971 | 0.831 | 0.89 | 0.913 | 0.939
CNC(=O)c1ccc(C)c(-n2c(C)cc(OCc3ccc(F)cc3F)c(Br)c2=O)c1 | -0.0234 | -0.0123 | -0.0323 | 0.108 | 0.24 | 0.241 | 0.147 | 0.195 | -0.177 | -0.212 | -0.219 | -0.282 | -0.0302 | -0.0737 | -0.127 | -0.224 | -0.0515 | -0.0206 | -0.0169 | 0.111 | 0.253 | 0.259 | 0.213 | 0.294 | 0.41 | 0.508 | 0.521 | 0.522 | 0.384 | 0.458 | 0.462 | 0.428
Cc1ccc([N+](=O)[O-])cc1S(=O)(=O)N(C)/N=C/c1cnc2ccc(Br)cn12 | 0.343 | 0.311 | 0.248 | 0.226 | 0.963 | 0.969 | 0.976 | 0.979 | 0.193 | 0.193 | 0.103 | -0.15 | 0.507 | 0.599 | 0.585 | 0.539 | 0.346 | 0.371 | 0.418 | 0.47 | 0.969 | 0.975 | 0.981 | 0.985 | 0.675 | 0.726 | 0.736 | 0.726 | 0.775 | 0.854 | 0.868 | 0.889
CNC(=O)c1ccccc1Sc1ccc2c(/C=C/c3ccccn3)n[nH]c2c1 [Axitinib] | -0.00761 | 0.0176 | 0.0231 | -0.0205 | 0.0126 | 0.0489 | -0.0091 | -0.0631 | -0.0928 | -0.118 | -0.216 | -0.609 | -0.116 | -0.0759 | -0.117 | -0.195 | 0.0328 | 0.0444 | 0.0505 | 0.163 | -0.0364 | 0.0807 | 0.114 | 0.196 | 0.405 | 0.507 | 0.522 | 0.533 | 0.439 | 0.479 | 0.492 | 0.484
